In PubChem BioAssay (EPA / NIEHS) one finds outcome and AC50 data, which are given here for seven molecules.

Common to all, as to conditions: mRNA level, 48 h; actives raise or lower the signal
Read-out in experiment [1]: growth arrest and DNA damage 45 (GADD45B), GADD45B (gene 4616)
The experiment is described as follows: LTEA_HepaRG_GADD45B: Life Technologies and Expression Analysis (LTEA) Assay for growth arrest and DNA damage 45 (GADD45B) using HepaRG (AID 2283461). The gist of the method:
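Transcript level quantified by Fluidigm TaqMan qRT-PCR with three housekeeping genes for normalization, analyzed for up- or down-regulation against 0.5% DMSO. HepaRG cultures dosed 48 h at eight half-log concentrations up to 100 uM, duplicates.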

Read-out in experiment [2]: ABC Transporter (ABCC3), ABCC3 (gene 8714)
Nature of the experiment: LTEA_HepaRG_ABCC3: Life Technologies and Expression Analysis (LTEA) Assay for ABC Transporter (ABCC3) using HepaRG (AID 2283462). A digest of the protocol:
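Transcript level by TaqMan qRT-PCR, normalised to three housekeeping genes, fitted in both directions relative to vehicle. Chemicals tested in duplicate at eight half-log concentrations up to 100 uM for 48 h on HepaRG cells (0.5% DMSO).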

Read-out in experiment [3]: ABC Transporter (ABCB11), ABCB11 (gene 8647)
Nature of the experiment: LTEA_HepaRG_ABCB11: Life Technologies and Expression Analysis (LTEA) Assay for ABC Transporter (ABCB11) using HepaRG (AID 2283463). On the procedure:
LTEA_HepaRG is a cell based, multiplexed-readout assay that uses HepaRG, a human liver cell line, with measurements taken at 48 hours after chemical dosing on a 96-well plate.LTEA_HepaRG_ABCB11 is one of 102 assay component(s) measured in the LTEA HepaRG cell culture assay. It is a marker of Steatosis/NR mediated transport.Data from the assay component LTEA_HepaRG_ABCB11 was analyzed into 1 endpoint. This assay endpoint, LTEA_HepaRG_ABCB11, was analyzed with bidirectional fitting relative to DMSO as the negative control and baseline of activity. Using a type of inducible reporter, measures of mRNA induction for gain or loss-of-signal activity can be used to understand regulation of transcription factor activity. To generalize the intended target to other relatable targets, this assay endpoint is annotated to the transporter intended target family, where the subfamily is ABC transporter.
A total of 1060 chemcials from the ToxCast library were tested in eight-point concentration-response experiments. Cell culture and cytotoxicity assays were conducted at Thermo Fisher Scientific's Custom Services facility (Madison, WI). A single lot of human HepaRG cells (Thermo Fisher Scientific, Frederick, MD) was used for the cell culture experiments. 96-well format collagen type I coated plates of human HepaRG cells were prepared using established methods. Briefly, cryopreserved HepaRG cells were thawed, plated at a density of approximately 100,000 cells/well in HepaRG Thaw, Plate, and General Purpose media (HPRG770, Thermo Fisher Scientific), and incubated for 48 hours. 0.5% DMSO was selected as vehicle control to balance the requisite need of DMSO in HepaRG cultures to maintain differentiation (for example, baseline metabolism, proportions of hepatocytes vs. cholangiocytes), while enabling further hepatic receptor pathway activation (for example, PXR and CAR) in response to chemical exposure. 48 hours after plating, the culture medium was replaced with HepaRG Serum-Free Incudtion Media. Cells were exposed to each test chemical in duplicate and maintained in CO2 incubators for another 48 hours. Chemical plates were thawed to room temperature and 200x concentrations of treatment groups were prepared. 8-point conentration-reponse curves were made with the highest exposure at 100 uM, followed by half-log dilutions, all in 0.5% DMSO. Each test plate contained variouse controls, induction positive controls (1mM phenobarbital), cytotoxicity positive controls ([…] aflatoxin B1), vehicle controls (0.5% DMSO), and total lysis controls (0.5% DMSO). Cell morphology images were taken using an Essen IncuCyte FLR automated microscope, with six 96-well plates imaged in about 24 minutes. Images were captured and exported and JPEG files. Spent culture media was transfered to black-well plates for the LDH assay, and remaining media was sorted at -80 C for later use. Cells were treated with RLT buffer and frozen until shipped for gene expression analysis. Total RNA was isolated from the cell suspension in 75 uL of Buffer RLT (Qiagen, Germantown, MD 20874) by Quintiles/Expression Analysis (Durham, NC) using a custom isolation procedure. Total RNA from each plate well was transferred to a preamplification plate. Fluidigm's 96.96 Dynamic ArrayTM (Fluidigm, Amsterdam, the Netherlands) technology was used for gene expression analyses by quantitative reverse transcription polymerase chain reaction (qRT-PCR, performed by Quintiles/Expression Analysis, Durham, NC)89. Standard TaqManTM Assays (Applied Biosystems/ThermoFisher Scientific, Foster City, CA) were used to assess the expression of 93 genes selected based on their selectivity and sensitivity to important hepatic receptors known to be modulated by environmental chemicals; importance in human hepatocyte functionality; and hepatotoxicity. […]

Read-out in experiment [4]: ABC Transporter (ABCC2), ABCC2 (gene 1244)
The experiment is described as follows: LTEA_HepaRG_ABCC2: Life Technologies and Expression Analysis (LTEA) Assay for ABC Transporter (ABCC2) using HepaRG (AID 2283464). A digest of the protocol:
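Endpoint is ABCC2 transcript level from qRT-PCR, normalized to three housekeeping genes and fitted bidirectionally relative to DMSO. Human HepaRG cells received test chemical for 48 h at up to 100 uM (8 points, half-log steps, 0.5% DMSO), duplicate wells.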

Read-out in experiment [5]: Broad substrate specificity ATP-binding cassette transporter ABCG2 (Homo sapiens) (UniProt Q9UNQ0)
Nature of the experiment: LTEA_HepaRG_ABCG2: Life Technologies and Expression Analysis (LTEA) Assay for ABC Transporter (ABCG2) using HepaRG (AID 2283465). The gist of the method: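 Differentiated HepaRG cells were exposed for 48 h in serum-free induction medium to 8 half-log concentrations, top 100 uM, in 0.5% DMSO. ABCG2 mRNA was measured by qRT-PCR, normalized to ACTB, GAPDH and POLR2A, with bidirectional fitting versus DMSO.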

Read-out in experiment [6]: ATP-citrate lyase (ACLY), ACLY (gene 47)
The experiment is described as follows: LTEA_HepaRG_ACLY: Life Technologies and Expression Analysis (LTEA) Assay for ATP-citrate lyase (ACLY) using HepaRG (AID 2283466). A digest of the protocol: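 Differentiated HepaRG cells exposed 48 h in serum-free induction medium to eight half-log concentrations up to 100 uM in 0.5% DMSO, duplicates. Transcript measured by Fluidigm TaqMan qRT-PCR, normalized to ACTB, GAPDH, POLR2A; bidirectional fit versus DMSO.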

Read-out in experiment [7]: Peroxisomal acyl-coenzyme A oxidase 1 (ACOX1) gene, ACOX1 (gene 51)
Nature of the experiment: LTEA_HepaRG_ACOX1: Life Technologies and Expression Analysis (LTEA) Assay for Peroxisomal acyl-coenzyme A oxidase 1 (ACOX1) gene using HepaRG (AID 2283467). A digest of the protocol: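 HepaRG cells, plated 48 h then switched to serum-free induction medium, were exposed in duplicate for 48 h to 8-point half-log concentrations up to 100 uM in 0.5% DMSO. ACOX1 mRNA was measured by qRT-PCR, normalized to ACTB/GAPDH/POLR2A, and fitted bidirectionally versus DMSO.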

Read-out in experiment [8]: Alkaline Phosphatase, Placental (ALPP) gene, ALPP (gene 250)
Nature of the experiment: LTEA_HepaRG_ALPP: Life Technologies and Expression Analysis (LTEA) Assay for Alkaline Phosphatase, Placental (ALPP) gene using HepaRG (AID 2283468). The gist of the method: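 ALPP transcript level, measured by qRT-PCR and normalized to three housekeeping genes (ACTB, GAPDH, POLR2A), after 48 h dosing of differentiated HepaRG in serum-free induction medium. Top concentration 100 uM with half-log dilutions (8 points, 0.5% DMSO, duplicates); bidirectional fitting relative to DMSO.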

Read-out in experiment [9]: Bcl-2 (BAD) gene, BAD (gene 572)
The experiment is described as follows: LTEA_HepaRG_BAD: Life Technologies and Expression Analysis (LTEA) Assay for Bcl-2 (BAD) gene using HepaRG (AID 2283469). The gist of the method: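 Differentiated HepaRG cells were exposed in duplicate in 0.5% DMSO for 48 h to eight-point half-log concentrations up to 100 uM. BAD mRNA was measured by Fluidigm TaqMan qRT-PCR, normalized to ACTB, GAPDH and POLR2A, and fitted bidirectionally against DMSO.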

Read-out in experiment [10]: Bcl-2 (BAX) gene, BAX (gene 581)
The experiment is described as follows: LTEA_HepaRG_BAX: Life Technologies and Expression Analysis (LTEA) Assay for Bcl-2 (BAX) gene using HepaRG (AID 2283470). A digest of the protocol: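 Differentiated human HepaRG cells, plated 48 h then switched to serum-free induction medium, were exposed 48 h to 8 half-log concentrations up to 100 uM in 0.5% DMSO; BAX mRNA measured by qRT-PCR, normalized to ACTB, GAPDH, POLR2A.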

SMILES strings stand for the structures. Values joined by “and” are separate entries in the source; they are usually repeats but may differ in a detail not shown here. Equal values may be shown once. A structure can be active in one record and inactive in another. Active and inactive are the calls of the source. The calls were made as follows: active = hit-call score of the fitted dose curve at least 0.9, where 1 is the maximum; inactive = score below 0.9.

Sequence of Broad substrate specificity ATP-binding cassette transporter ABCG2 (Homo sapiens) (Q9UNQ0 whole entry, looked up): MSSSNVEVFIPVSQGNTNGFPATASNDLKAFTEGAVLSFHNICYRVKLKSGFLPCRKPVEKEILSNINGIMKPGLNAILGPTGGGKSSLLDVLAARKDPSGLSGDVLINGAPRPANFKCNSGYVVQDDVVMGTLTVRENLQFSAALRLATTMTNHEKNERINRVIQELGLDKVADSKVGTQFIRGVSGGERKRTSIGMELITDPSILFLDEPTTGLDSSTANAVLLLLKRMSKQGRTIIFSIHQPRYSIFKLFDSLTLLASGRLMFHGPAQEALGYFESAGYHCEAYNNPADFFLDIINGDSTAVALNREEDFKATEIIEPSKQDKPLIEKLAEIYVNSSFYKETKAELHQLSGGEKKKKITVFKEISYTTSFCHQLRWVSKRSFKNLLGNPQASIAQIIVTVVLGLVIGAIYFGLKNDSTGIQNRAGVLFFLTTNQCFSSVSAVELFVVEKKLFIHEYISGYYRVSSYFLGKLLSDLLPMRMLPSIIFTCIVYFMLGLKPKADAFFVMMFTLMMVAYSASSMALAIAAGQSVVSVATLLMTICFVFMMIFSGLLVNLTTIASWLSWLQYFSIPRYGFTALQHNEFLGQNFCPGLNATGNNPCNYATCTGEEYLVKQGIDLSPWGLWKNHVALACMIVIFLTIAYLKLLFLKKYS

Take `COC(=O)c1ccc(C(=O)OC)cc1`: the result in [1], in experiment [2], in experiment [3], in experiment [4], in experiment [5] and in experiment [6] was inactive. For the same molecule, the molecule was classed as inactive in experiment [7], in [8], in experiment [9] and in [10].

Usually AC50 stands for the concentration at which the activity in the assay is half-maximal. Take `O=C(c1ccc(OCCN2CCCCC2)cc1)c1c(-c2ccc(O)cc2)sc2cc(O)ccc12`: the AC50 in experiment [1] is 92.8 µM (active); in [2], 50 µM (active); in [3] it was 7.18 µM (active); in experiment [4] it was 84.8 µM (active); in experiment [7] it was 68.6 µM (active). Also, the call in experiment [5], in experiment [6], in experiment [8], in experiment [9] and in [10] was inactive.

Turning to `CCCCOCCOCCO`, the result in experiment [1], in [2], in [3], in experiment [4], in experiment [5] and in [6] was inactive. For the same molecule, the call in [7], in experiment [8], in experiment [9] and in experiment [10] was inactive.

Regarding `C#C[C@]1(O)CC[C@H]2[C@@H]3CCc4cc(O)ccc4[C@H]3CC[C@@]21C`, the call in experiment [1], in experiment [2], in [3], in [4], in experiment [5] and in [6] was inactive. The call in [7], in [8], in experiment [9] and in experiment [10] was inactive.

Take `CC/C(=C(\c1ccccc1)c1ccc(OCCN(C)C)cc1)c1ccccc1`: the AC50 in [1] is 79.1 µM (active) and 16.7 µM (active); in experiment [2] it was 11.2 µM (active) and 23 µM (active); in experiment [3], 26.4 µM (active) and 25.1 µM (active); in [4] it was 82.5 µM (active) and 93.4 µM (active); in experiment [7] it was 45.8 µM (active); in experiment [8] it was 21.5 µM (active) and 23.7 µM (active). Also, the result in experiment [5], in experiment [6], in experiment [7], in [9] and in [10] was inactive.

For `C[C@]12CC[C@@H]3c4ccc(O)cc4CC[C@H]3[C@@H]1CC[C@@H]2O`, the result in experiment [1], in experiment [2], in experiment [6], in experiment [7], in [8] and in [9] was inactive. Further, the molecule was classed as inactive in experiment [10]. Also, the AC50 is 50 µM (active) in [3], 41.2 µM (active) in experiment [4] and 3.03 µM (active) in experiment [5].

On to `C=C(C)C(N)=O`, for which the outcome in experiment [1], in experiment [2], in [3], in experiment [4], in experiment [5] and in experiment [6] was inactive. For the same molecule, the outcome in [7], in experiment [8], in experiment [9] and in experiment [10] was inactive.
